# High-throughput results deposited in PubChem by Broad Institute.
# Tgondii IFNg – blocks Toxoplasma gondii growth in the presence of IFN-gamma. Toxoplasma gondii growth in IFN-gamma-treated host cells; active compounds read low. hit rate 3.8% among 69,000. activity change, negative = inhibition, % (concentration not given with the values); in the data active means activity change below about -70%, passing the limit was not always enough;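 further: host cells are HeLa cells infected with Toxoplasma gondii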
# An asterisk follows results filed as active; i = inactive; ! = a repeat was not active. This excerpt belongs to a sample that is enriched for hits.
SMILES,Tgondii IFNg
COc1ccc(C(=O)NCCc2csc(-c3ccc(Cl)cc3)n2)c(OC)c1,-85*
CC1=C(C(=O)OCCN(Cc2ccccc2)c2ccccc2)C(c2cccc([N+](=O)[O-])c2)C(P2(=O)OCC(C)(C)CO2)=C(C)N1 (configuration not stated),-13
CC(C)(C)NC(=O)CCN1CCOCC1,12
CC(=O)Nc1ccc2c(c1)CCc1ccccc1-2,24
C=CCn1c(=O)c2cnc(Nc3ccc(N4CCN(C)CC4)cc3)nc2n1-c1cccc(C(C)(C)O)n1,-71*
C[C@H](CO)N1C[C@H](C)[C@H](CN(C)C(=O)c2ccncc2)OCCCC[C@H](C)Oc2ccc(NS(=O)(=O)c3cccs3)cc2C1=O,-47
COc1ccc(C(C)NC(=O)c2c3c(nn2C)CCCC3)cc1F (configuration not stated),-77*
COc1ccc(-c2ccccc2OC(C)C(N)=O)cn1 (configuration not stated),2
O=C(O)CN1CC2CCC(C1)C2C(=O)NCc1ccco1 (configuration not stated),-19
Cc1cccc(-c2nn3c(c2-c2ccnc4ccc(C(N)=O)cc24)CCC3)n1,-78*
O=C(NC1CCN(c2cnccn2)CC1)c1ccccc1C1CCNC1 (configuration not stated),3
CCN1C(=O)CCc2cc(NC(=O)c3ccsc3)ccc21,84
O=C(c1ccc(OCCN2CCCCC2)cc1)c1c(-c2ccc(O)cc2)sc2cc(O)ccc12,-17
CN1CCC(N(Cc2ccncc2)Cc2cncn2C)CC1,4
C=CCN(Cc1ccccc1OCC)C(=O)c1c(C)nc2ncccn12,-2
O=C(C1CN(Cc2cccs2)CC12CCOCC2)N1CCCC1 (configuration not stated),1
OC(CNC1Cc2ccccc2C1)COc1ccc(F)cc1 (configuration not stated),-40
O=C(NCCc1csc(-c2ccccc2)n1)C1CCN(C(=O)c2ccccc2Cl)CC1,11
CCN1c2cc(C)ccc2-n2cccc2C12CCN(C(=O)Nc1ccc(C)cc1)CC2,-75*
COc1ccc(-c2nnc3c(C(=O)N4CCC(O)(c5ccc(Cl)cc5)CC4)cccn23)cc1,15
COc1ccc(NC(=O)c2nc(Nc3ccc(C)cc3)c3ccccc3n2)c(OC)c1,-112*
COc1ccc(-c2cc3c(=O)n(Cc4nc(-c5ccc(OC(C)C)cc5)oc4C)ccn3n2)cc1,-54
COc1ccc(NC(=O)C(=O)NCCc2sc(-c3ccc(F)cc3)nc2C)cc1,20
Cc1ccccc1S(=O)(=O)N1C[C@@H]2N[C@H](C1)C2c1ccc(-c2cccc(C#N)c2)cc1 (some centres not stated),-71*!
COCC1CN(Cc2ccc(C)s2)Cc2nn(C)cc21 (configuration not stated),2
SMILES,Tgondii IFNg
COc1cccc(S(=O)(=O)N(C)C[C@H]2OCc3ccccc3-c3c(n(C)c4ccccc34)C(=O)N([C@@H](C)CO)C[C@H]2C)c1,-72*
COc1ccc(C)cc1NC(=O)Nc1ccc(-c2nc(-c3cc(C)ccc3C)co2)cc1,-72*
CC(=O)Nc1ccc(S(=O)(=O)N2CCC(O)(c3ccccn3)CC2)cc1,3
Cc1cc(Br)c2c(c1)c(N=NC(N)=S)c(O)n2C,-31
Cc1cccc(-c2nc(Cc3noc(-c4ccncc4)n3)c(C)o2)c1,7
Cc1ccccc1CNC(=O)N1C[C@H]2[C@H](C(=O)N(C)C)CCS(=O)(=O)[C@H]2C1,3
CCS(=O)(=O)N1CC[C@H]2[C@H](CC1)S(=O)(=O)CCN2C(=O)c1ccccc1,-38
Cc1cccc(CN2CCC(N(C)C)CC2C(=O)O)n1 (configuration not stated),3
Cc1cccc(CN2CCN(Cc3sc(N(C)C)nc3Cl)CC2)c1,-8
O=c1ncn(Cc2ccccn2)cc1-c1ccccc1,44
CN(C)Cc1nn(C)c2c1CN(S(=O)(=O)c1ccccc1F)C2,4
CCN(CC)c1ncnc2c1cnn2CC(=O)NCc1ccc(C)o1,42
CC(C)=CCN(C)Cc1cc(-c2ccncc2)no1,4
O=C(OCc1ccccc1)N1CCOCCN(C(=O)OCc2ccccc2)CCOCC1,-15
O=C(c1ccc(Br)cc1)N1CCc2c([nH]c3ccccc23)C1c1ccc(F)cc1 (configuration not stated),-94*
O=C(NC1CCN(Cc2ccccc2)CC1)c1ccc(I)cc1,10
CCOc1ccc(-c2nc(Cn3nnc(C(=O)Nc4ccccc4)c3C)c(C)o2)cc1OC,-5
COc1ccc(C2c3[nH]c4ccccc4c3CCN2C(=O)c2ccc3c(c2)OCO3)cc1 (configuration not stated),-81*
Cc1ccc(C)c(OC(C)C(=O)NCCc2nc(-c3cccnc3)no2)c1 (configuration not stated),-17
COc1cc(NC(=O)c2cc3ccccc3o2)ccc1NC(=O)c1cccs1,-111*
CC/C=C\C/C=C\C/C=C\C/C=C\C/C=C\C/C=C\CCC(=O)OCC,10
C=C[C@@H]1C[C@]1(NC(=O)[C@@H]1C[C@@H](Oc2ncc(OC)c3ccc(Cl)cc23)CN1C(=O)[C@@H](NC(=O)OC(C)(C)C)C(C)(C)C)C(=O)NS(=O)(=O)C1CC1,-73*
COc1ccc(CCNc2cnn(-c3ccccc3)c(=O)c2Cl)cc1OC,-83*
O=C(NCC1Cn2nncc2CO1)c1ccc[nH]1 (configuration not stated),0
O=S(=O)(NCc1ccccc1)Nc1ccccc1N1CCOCC1,-16
SMILES,Tgondii IFNg
O=C(O)CSc1nnc(Cc2ccccc2F)n1-c1ccccc1Cl,9
Cc1ccc(S(=O)(=O)Nc2ccc3c(c2)CCC(=O)N3CC(C)C)cc1,31
COc1cccc(-n2c(=O)c(C(=O)Nc3ccc(C)cc3F)c(O)c3cccnc32)c1,13
CCSc1nccc(C(F)(F)F)c1C(=O)NCc1ccc(Cl)cc1Cl,-67
Cc1nocc1C(=O)N1CCC2C1CC(=O)N2c1cnn(C)c1 (configuration not stated),-2
COc1ccc(-c2nc3c(s2)CN(S(=O)(=O)c2ccc(OC)cc2)CC3)cc1,-4
CCSc1nsc(NC(=O)CN2CCC(Oc3cccc(F)c3)CC2)n1,12
COC(=O)[C@@H]1C[C@@H](N(C)C)CN1Cc1cccn1-c1ncccn1,-2
O=C(c1cn[nH]n1)N1CCCC1c1nc2ccc(F)cc2[nH]1 (configuration not stated),14
CCN(Cc1ccc(Cl)cc1)C(=O)Cc1nn[nH]n1,6
CCC(CO)N(Cc1ccsc1)C(=O)c1ccccc1N1CCOCC1 (configuration not stated),82
Cc1ccc(CNc2nc(-c3nnc(-c4ccccc4)o3)nc3ccccc23)o1,-14
COCCC1CCCCN1Cc1nc(-c2ccc(C(F)(F)F)cc2)oc1C (configuration not stated),17
O=C(c1ccccc1F)N1CCc2c([nH]c3ccccc23)C1c1ccc(Cl)cc1 (configuration not stated),-18
COc1ccc(-c2nc(CCNC(=O)c3ccc(OC)cc3OC)cs2)cc1,42
C[C@H]1CN([C@@H](C)CO)S(=O)(=O)c2ccc(C#CCC3CCCC3)cc2O[C@@H]1CN(C)C(=O)c1cnccn1,-53
Cc1cccc(N2C[C@@H]3CN(c4cccnc4)C(=O)[C@@H]3C2)n1,21
Cc1nc(CN2CCC(N3CCCC3)CC2C(=O)O)cs1 (configuration not stated),i
CCOc1ccc(C2c3[nH]c4ccccc4c3CCN2C(=O)c2ccc(OC)c(OC)c2)cc1 (configuration not stated),i
